# Some of the results follow. Records with an inconclusive call do not appear. The source made the active and inactive calls. How the source made its calls: active means clear falling dose curves in both reporters; inconclusive means both reporters move, but less clearly or upward; inactive means either reporter flat; the % is the FLuc reporter signal.
# Assay: Cell-based coincidence reporter assay to measure PMP22 gene transcription in S16 Pmp22-F2sN cells - Confirmatory screen (AID 1508646)
# Conditions: S16 Schwann cells Pmp22-F2sN, dual luciferase, 24 h; series mostly up to 57.5 µM
# Description: Assay Provider: Jim Inglese Ph.D. National Center for Advancing Translational Science, National Institutes of Health, Rockville, MD CMT is a heterogeneous group of neurological disorders that affect approximately 1 in 2,500 people. In particular, the most common form of CMT, CMT1A is genetically linked to the duplication of the PMP22 gene which leads to Schwann cell overexpression, thus manifesting itself as a typical case of dose-sensitive diseases. To identify small molecule compounds that can mediate the expression of PMP22 we developed a phenotypic assay screening strategy by utilizing genome editing techniques to construct Schwann cell lines containing novel reporter technology to monitor the transcriptional or translational regulation of PMP22. For high sensitivity we use a bioluminescent reporter system embedded in the 3' UTR of the PMP22 gene (S16(c9) Pmp22-F2sN) to identify compounds that inhibit gene expression. […] We can further discriminate the effect of all transcriptionally active molecules on PMP22 translation or stability with an assay that incorporates a short NLuc peptide (HiBiT) at the C-terminus of expressed PMP22 (S16(f8) PMP22-HiBiT) allowing alpha complementation and luminescence detection of membrane-associated PMP22 protein. These assays were screened against the NCATS Sytravon Library Collection. Miniaturization of these assays to 1536-well plate format for quantitative high throughput screening (qHTS) yielded rich data sets immediately from the qHTS assay (S16(c9) Pmp22-F2sN), when compared with data from a cell viability assay (Cell TiterGlo) to identify compounds that decreased the output signals through cellular toxicity to streamline the selection process of actives for subsequent characterization using the HiBiT assay (S16(f8) PMP22-HiBiT).
# Cell-based coincidence reporter assay to measure PMP22 gene transcription in S16 Pmp22-F2sN cells PROTOCOL TABLE (format as described by Inglese J, Shamu CE and Guy RK. 2007) SEQUENCE No. (e.g., 1, 2, 3, etc.); PARAMETER (e.g., Cells, Incubation, Reagent, etc.); VALUE and DESCRIPTION. 1. Cells. Add 500-1,000 cells in 4 uL in growth media (DMEM High Glucose, No Phenol Red media + 10% heat-inactivated FBS + 1% Pen/Strep supplemented media) per well into Greiner 1536-well white/solid bottom high base, TC-treated plates. 2. Compounds. Library compounds and controls added at 23nL per well, transferred by Pin Tool. 3. Incubation. Incubate plates at 37C, 5% CO2, 95% RH for 24 h. 4. Reagent. Add 3.5uL Nano-Glo Dual-Luciferase Reporter Assay System reagent 1: Lysis and FLuc reagent per well of Greiner 1536-well plates. 5. Incubation. Incubate plates at room temperature for 10 min., protect from light. 6. Detector. FLuc luminescence measured using CCD-based camera (Viewlux). 7. Reagent. Add 3.5uL Nano-Glo Dual-Luciferase Reporter Assay System reagent 2: Stop&Glo reagent per well of Greiner 1536-well plates. 8. Incubation. Incubate plates at room temperature for 10 min., protect from light. 9. Detector. NLuc luminescence measured using CCD-based camera (Viewlux). NOTES (numbers refer to Sequence numbers above; values are from representative experiments) 6. Luminescence Read #1 (FLuc): Clear filter; Exposure = 10 sec, Gain = High, Speed = Slow, Binning = 2X 9. Luminescence Read #2 (NLuc): Clear filter; Exposure = 1 sec, Gain = High, Speed = Slow, Binning = 2X REFERENCES: 1. Inglese J, Shamu CE and Guy RK, Reporting data from high throughput screening of small molecule libraries, Nature Chemical Biology, 2007, 3(8): 438-441. doi.org/10.1038/nchembio0807-438 2. Yasgar A, Shinn P, Jadhav A, Auld DS, Michael S, Zheng W, Austin CP, Inglese J and Simeonov A, Compound Management for Quantitative High-Throughput Screening. J. Assoc. Lab. Auto., 2008, 13: 79-89. doi: 10.1016/j.jala.2007.12.004
# Potency means the concentration at half of the fitted maximal effect.
row,SMILES,Potency
1,COc1ccccc1Nc1c2c(nc3ccc(NC(=O)/C=C/c4cc(OC)c(OC)c(OC)c4)cc13)CCCC2,12.2 µM (active)
2,Cc1ccccc1CNC(=O)CSc1nnc(C)c2c(C)n(-c3ccccc3)nc12,16.3 µM (active)
3,CCc1ccc(NC(=O)CN2CCSc3ccc(S(=O)(=O)N4CCCC4)cc32)cc1,inactive
4,O=C(c1ccc2c(c1)N(Cc1ccc(F)cc1)C(=O)c1ccccc1S2(=O)=O)N1CCN(c2ccccn2)CC1,inactive
5,Cc1cc(F)ccc1NS(=O)(=O)c1ccc(-n2cccn2)cc1,inactive
6,Cc1sc(C2C(C#N)=C(N)N(c3cccc(Cl)c3)C3=C2C(=O)CCC3)cc1CN1CCOCC1 (stereo unspecified),inactive
7,O=C(CCS(=O)(=O)c1ccccc1)N(Cc1cccnc1)c1nc2c(F)cccc2s1,12.3 µM (active)
8,Cc1ccc(CCNC(=O)C2CCN(c3nnc(-n4cccc4CNc4ccc(C)cc4)s3)CC2)cc1,15.1 µM (active)
9,Cc1ccc(NC(=O)c2nc(S(=O)(=O)Cc3cccc(C)c3)ncc2Cl)cc1,13.1 µM (active)
10,Cc1cc(OCC(=O)NCC2(N(C)C)CCCCC2)cc(C)c1Cl,inactive
11,CCOC(=O)C1CCN(C(=O)CSc2c3c(nc4ccc(Cl)cc24)CCCC3)CC1,17.3 µM (active)
12,CCCS(=O)(=O)c1ncc(Cl)c(C(=O)Nc2scc(-c3ccccc3)c2C(=O)OCC)n1,10.4 µM (active)
13,COc1ccccc1-c1cc(C(F)(F)F)nc(S(=O)(=O)CCCC(=O)Nc2ccc(F)cc2F)n1,15.3 µM (active)
14,CCCCOc1ccc(CN2C(=O)C(=O)c3cc(Br)cc(C)c32)cc1OC,10.9 µM (active)
15,COc1cccc(NC(=O)CSC2=Nc3ccccc3C3=NC(CC(=O)NC4CCCCC4)C(=O)N23)c1 (stereo unspecified),inactive
16,CCOc1ccc(NC(=O)c2c(NC(=O)Cc3ccccc3)sc3c2CCC(C)C3)cc1 (stereo unspecified),16.5 µM (active)
